Reference: PubChem BioAssay AID651558 (National Center for Advancing Translational Sciences (NCATS), 2012)
About 480 (40%) of roughly 1,200 compounds were called active. Roughly 29% stayed inconclusive and do not appear here. Calls come from the whole dose curve; as a rule, active = well fitted inhibition curve with a large enough effect; inconclusive = small, poorly fitted or top-dose-only effect; inactive = no such curve, though single readings can be large or run the other way. This is one part of the list. A call without a number means that no potency is given here.

Assay: qHTS Assay to Find Inhibitors of Chronic Active B-Cell Receptor Signaling: Hit Validation in Primary Screen; note: nearly all actives have a fitted effect of over 75% in size
Conditions: ABC-DLBCL IkB-luc/CBR ratio luminescence, 4 h; series mostly up to 46.1 µM
Summary of the method: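 TMD8 ABC-DLBCL cells carrying doxycycline-inducible IkBa-green luciferase fusion and free red luciferase, 0.5% FBS, dosed 46 uM–3 nM with doxycycline for 4 h at 37C. Green/red luminescence ratio normalized to basal and 10 uM MG-132.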
Potency is the fitted concentration of half-maximal effect.

Structure (SMILES) | Potency
COc1cc2nc(=S)n3[nH]c(CCn4nc(C)cc4C)nc3c2cc1OC | inactive
FC(F)(F)c1nnc2ccc(Cl)nn12 | inactive
CCc1ccc(NC(=O)CSc2nc(=O)n(CCCN3CCOCC3)c3c2CCCC3)cc1 | inactive
CCCc1nnc(NC(=O)CCC(=O)NCCc2ccc(OC)c(OC)c2)s1 | inactive
CCC1=Nc2cc(C(=O)NCc3ccco3)ccc2Sc2ccc(Cl)cc21 | 2.91 µM (active)
CCOC(=O)C(NC(=O)N(C)C)(Nc1sc(C)c(CC)c1C#N)C(F)(F)F (stereo not drawn) | inactive
CC/C(=N/Nc1ccc(Cl)cc1)c1cnnc(SC)n1 | inactive
O=[N+]([O-])c1cc(F)c2cccnc2c1O | inactive
CCCn1nnc(NC(=S)NC(=O)c2ccc(-c3ccc(Br)cc3)o2)n1 | inactive
CCOc1ccc2nc(NS(=O)(=O)Cc3ccccc3)sc2c1 | inactive
O=C(CSc1cccc[n+]1[O-])c1ccc(Cl)cc1 | inactive
C#CCOc1ccc(C2C3=C(COC3=O)Nc3cc4c(cc32)OCO4)cc1OC (stereo not drawn) | 0.146 µM (active)
COc1cc(-c2noc(C)c2/C=C/c2ccc(OC(C)=O)cc2)cc(OC)c1OC | 4.61 µM (active)
CC1CCc2c(sc(NC(=O)CSc3nc(N)cc(=O)[nH]3)c2C(N)=O)C1 (stereo not drawn) | 10.3 µM (active)
O=C1N/C(=C/c2ccc(N3CCOCC3)o2)C(=O)N1c1ccccc1 | 16.4 µM (active)
O=C(CSc1cccc[n+]1[O-])c1ccc(-c2ccccc2)cc1 | inactive
CCOC(=O)C1=C(C)c2ccccc2N(C(=O)OC)C1(C)C(=O)OCC (stereo not drawn) | inactive
Cc1ccc(S(=O)(=O)N(C)C[C@@H]2Oc3ccc(NC(=O)CCC(F)(F)F)cc3CC(=O)N([C@@H](C)CO)C[C@@H]2C)cc1 | 9.2 µM (active)
CCCC(=O)O[C@]1(C(=O)CO)CC[C@H]2[C@@H]3CCC4=CC(=O)CC[C@]4(C)[C@H]3[C@@H](O)C[C@@]21C | inactive
S=C(NCCN1CCOCC1)N/N=C/c1cccs1 | inactive
COc1cc2c(cc1OC)C(C)N(C(=O)c1cc(C)on1)CC2 (stereo not drawn) | 5.8 µM (active)
COc1ccc(CCCC(=O)N/N=C/c2cccc(OC)c2O)cc1C | inactive
CCOc1ccc(S(=O)(=O)N2c3ccccc3CC2C)cc1 (stereo not drawn) | 14.6 µM (active)

Structure (SMILES) | Potency
CCN(CC)C(=S)NC(=O)c1ccc(F)cc1 | inactive
CC(/C=C/c1ccccc1)=N\NC(N)=S | inactive
Cc1noc(C)c1CSc1ccc2ccccc2n1 | inactive
COC(=O)c1[nH]c2c(c1C)C(=O)CC(c1ccccc1)C2 (stereo not drawn) | 1.3 µM (active)
CCC1=Nc2cc(C(=O)NCc3ccccc3Cl)ccc2Sc2ccc(C)cc21 | 4.61 µM (active)
CCCCC(=O)NC(=S)Nc1nnn(CCC)n1 | inactive
S=c1nc2ccccc2c2nc(-c3ccccc3Cl)[nH]n12 | inactive
Cc1ccc(CCC(=O)Nc2ncc(Cc3cc(Cl)ccc3Cl)s2)o1 | 1.3 µM (active)
CCn1c(SCC(=O)c2ccc(Cl)cc2)nnc1C(C)C | inactive
CC1CCCN(c2ccc([N+](=O)[O-])cc2C(=O)c2ccccc2)C1 (stereo not drawn) | 3.26 µM (active)
NC(=O)c1c(NC(=O)CSc2nc(N)cc(=O)[nH]2)sc2c1CCCC2 | 9.2 µM (active)
O=C(NC(=S)NC1CCSC1=O)c1cccs1 (stereo not drawn) | inactive
COc1ccc(C2=Nn3c(nnc3-c3ccccn3)SC2)cc1OC | inactive
CCc1ccc(S(=O)(=O)Nc2ccc(-c3ccc4nnc(C)n4n3)cc2)s1 | 14.6 µM (active)
S=C(Nc1ccccn1)c1ccccn1 | inactive
COC(=O)c1cnc(Oc2ccc(NC(=O)NC(=O)c3c(OC)cccc3OC)cc2)cc1C(F)(F)F | 1.84 µM (active)
COc1cc(C(=O)N/N=C/c2cc([N+](=O)[O-])cs2)cc(OC)c1OC | 20.6 µM (active)
CC(=O)[C@H]1CC[C@H]2[C@@H]3CCC4=CC(=O)CC[C@]4(C)[C@H]3CC[C@]12C | inactive
CCN(CC)S(=O)(=O)c1ccc(N2CCOCC2)c(NC(=O)c2[nH]c(C)c(C(C)=O)c2C)c1 | inactive
CCCOc1ccccc1C1CC(=O)Nc2cc3c(cc21)OCCO3 (stereo not drawn) | 7.31 µM (active)
Cc1csc(NC(=S)NC(=O)c2ccccc2)n1 | inactive
COc1ccc(CNC(=O)/C(C#N)=C/c2cccc(OC)c2OC)cc1 | 18.4 µM (active)
Cc1onc(-c2ccccc2)c1-c1nc2cc(Cl)ccc2c(=O)o1 | 2.31 µM (active)

Structure (SMILES) | Potency
Oc1ccccc1/C=N/Nc1ccnc(SCc2ccccc2)n1 | inactive
CCN(CC)c1ccc(/C=N/N=C(N)N)c(O)c1 | 10.3 µM (active)
CCCCN1C(=O)N(C)C2C1N(C)C(=O)N2CCCC (stereo not drawn) | inactive
OC[C@H]1O[C@@H](n2cnc3c(NC4CCCC4)nc(Cl)nc32)[C@H](O)[C@@H]1O | 1.3 µM (active)
CCOC(=O)N1CCC(NC(=O)CS(=O)(=O)Cc2nc(-c3ccccc3C)oc2C)CC1 | inactive
S=c1[nH]cnc2sc(-c3ccccc3)cc12 | inactive
Cc1ccc(N(C)S(=O)(=O)c2ccc(-c3cnc(C4CC4)o3)cc2)cc1 | 5.8 µM (active)
Cc1cccc(NS(=O)(=O)c2ccc(-c3cnc(C4CC4)o3)cc2)c1C | 0.92 µM (active)
O=C(COc1ccc(-c2ccccc2)cc1)N1CCN(S(=O)(=O)Cc2ccccc2)CC1 | inactive
OC[C@H]1O[C@@H](n2cnc3c(Nc4ccccc4)ncnc32)[C@H](O)[C@@H]1O | 7.31 µM (active)
O=S1(=O)C=C(Sc2nc3cc(Cl)ccc3o2)c2ccccc21 | 16.4 µM (active)
CCN1C(=O)c2cccc3c(NC(=O)c4ccc(OC)c(OC)c4)ccc1c23 | 10.3 µM (active)
CCc1ccc(CCC(=O)Nc2ncc(Cc3ccccc3Cl)s2)o1 | 2.91 µM (active)
COc1ccc(Nc2nc(-c3c(C)nc4ncccn34)cs2)cc1 | 2.31 µM (active)
COc1ccc(C(=O)/C=C/c2ccc(O)cc2)c2c1CC(O)C(C)(C)O2 (stereo not drawn) | 20.6 µM (active)
CCOc1cc(-c2nnc(SCC(=O)NCc3ccccc3)nc2-c2ccc(OC)c(OCC)c2)ccc1OC | 2.59 µM (active)
CNC(=S)N/N=C/c1ccco1 | inactive
COC(=O)c1ccc(Oc2cc(C)nc(-n3nc(C)cc3C)n2)cc1 | 3.26 µM (active)
COc1ccc(-c2csc(C3=C(O)CN(CCCN4CCCC4=O)C3=N)n2)cc1OC | 18.4 µM (active)
O=[N+]([O-])c1cc(Cl)c2cccnc2c1O | inactive
Cc1cc(C)c2ccc(/C=N/O)nc2c1O | inactive
Cn1c(=S)[nH]c2c(c1=O)C(C)(C)Cc1ccccc1-2 | inactive
